Measured values from PubChem BioAssay (EPA / NIEHS).
Several values for one entry are separate records, joined by “and”; a condition that tells them apart may be missing. Equal entries are not always repeated. More than one record can exist for a structure, and the calls need not agree. Activity calls are given as the source filed them. Rule for the calls: active = hit-call score of the fitted dose curve at least 0.9, where 1 is the maximum; inactive = score below 0.9.

Legend:
[1] = BSK_hDFCGF_Proliferation: Cell Proliferation Assessment in the BioMAP Diversity Plus: hDFCGF Assay (AID 2283059); settings: primary human foreskin fibroblasts;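 note: curves fitted for both rise and fall of signal versus DMSO baseline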
How it was run: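 Total protein read at 560 nm after 0.1% SRB staining of TCA-fixed human skin fibroblasts, […]. Activity is fitted in both directions relative to DMSO as baseline.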

[2] = read-out: Macrophage colony-stimulating factor (MCSF), CSF1 (gene 1435); assay: BSK_hDFCGF_MCSF: BioMAP Diversity Plus: hDFCGF Assay for Macrophage colony-stimulating factor (MCSF) Biomarker Activity (AID 2283060); settings: primary human foreskin fibroblasts; actives raise or lower the signal
How it was run: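 ELISA read-out of M-CSF in human dermal foreskin fibroblast cultures, 24 h after chemical dosing; gain or loss of signal fitted bidirectionally relative to DMSO baseline.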

[3] = BSK_hDFCGF_SRB: Viability Assessment in the BioMAP Diversity Plus: hDFCGF Assay (AID 2283061); settings: primary human foreskin fibroblasts;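 note: cells exposed to compound for 24 h before the read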
How it was run: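 Primary human foreskin fibroblasts; 24 h post-dose; fixed 10% TCA, stained 0.1% SRB, A560 read; total protein as overt cytotoxicity measure; curves fit bidirectionally vs DMSO control.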

[4] = read-out: TIMP metallopeptidase inhibitor 1 (TIMP1), TIMP1 (gene 7076); assay: BSK_hDFCGF_TIMP1: BioMAP Diversity Plus: hDFCGF Assay for TIMP metallopeptidase inhibitor 1 (TIMP1) Biomarker Activity (AID 2283062); settings: primary human foreskin fibroblasts; actives raise or lower the signal
How it was run: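 ELISA readout of TIMP-1 from human dermal foreskin fibroblast cultures 24 h post-dosing. Curves were fitted in both directions against DMSO baseline, with SRB total-protein staining in parallel cultures as a cytotoxicity check.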

[5] = read-out: Monokine induced gamma interferon (MIG), CXCL9 (gene 4283); assay: BSK_hDFCGF_MIG: BioMAP Diversity Plus: hDFCGF Assay for Monokine induced gamma interferon (MIG) Biomarker Activity (AID 2283063); settings: primary human foreskin fibroblasts; actives raise or lower the signal
How it was run: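 Fibroblasts (human foreskin, primary) dosed, 24 h, MIG by ELISA; fit bidirectional vs DMSO.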

[6] = read-out: Matrix Metallopeptidase 1 (MMP1), MMP1 (gene 4312); assay: BSK_hDFCGF_MMP1: BioMAP Diversity Plus: hDFCGF Assay for Matrix Metallopeptidase 1 (MMP1) Biomarker Activity (AID 2283064); settings: primary human foreskin fibroblasts; actives raise or lower the signal
How it was run: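 hDFCGF primary fibroblasts (human foreskin); chemical added; 24 h; MMP1 by ELISA; bidirectional fit vs DMSO.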

[7] = read-out: Vascular cell adhesion molecule 1 (VCAM1), VCAM1 (gene 7412); assay: BSK_hDFCGF_VCAM1: BioMAP Diversity Plus: hDFCGF Assay for Vascular cell adhesion molecule 1 (VCAM1) Biomarker Activity (AID 2283065); settings: primary human foreskin fibroblasts; actives raise or lower the signal;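 for AC50: VCAM-1 protein level quantified by ELISA after 24 h chemical exposure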
How it was run: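 ELISA read-out of VCAM-1 on human skin fibroblasts, 24 h post-dose; gain or loss of signal fitted bidirectionally against DMSO baseline.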

[8] = read-out: Interferon-gamma inducible Protein 10 (IP10), CXCL10 (gene 3627); assay: BSK_KF3CT_IP10: BioMAP Diversity Plus: KF3CT Assay for Interferon-gamma inducible Protein 10 (IP10) Biomarker Activity (AID 2283068); settings: primary human keratinocytes with fibroblasts; actives raise or lower the signal
How it was run: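 Human keratinocyte plus foreskin fibroblast primary co-culture exposed to test chemical for 24 h; IP-10 measured by ELISA. Concentration-response fitted bidirectionally against DMSO control as baseline.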

[9] = BSK_KF3CT_SRB: Viability Assessment in the BioMAP Diversity Plus: KF3CT Assay (AID 2283069); settings: primary human keratinocytes with fibroblasts;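 note: total protein by sulforhodamine B staining as a cytotoxicity measure; read 24 h after compound addition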
How it was run: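 Keratinocytes co-cultured with foreskin fibroblasts (human primary); chemical added, 24 h; fix 10% TCA, stain 0.1% SRB, A560. Bidirectional fit vs DMSO.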

[10] = read-out: Interleukin-1 alpha (IL1a), IL1A (gene 3552); assay: BSK_KF3CT_IL1a: BioMAP Diversity Plus: KF3CT Assay for Interleukin-1 alpha (IL1a) Biomarker Activity (AID 2283070); settings: primary human keratinocytes with fibroblasts; actives raise or lower the signal
How it was run: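 Chemicals were dosed onto co-cultured human keratinocytes and foreskin fibroblasts, IL-1a was quantified by ELISA at 24 h, and activity was fitted in both directions relative to DMSO controls.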

[11] = read-out: TIMP metallopeptidase inhibitor 2 (TIMP2), TIMP2 (gene 7077); assay: BSK_KF3CT_TIMP2: BioMAP Diversity Plus: KF3CT Assay for TIMP metallopeptidase inhibitor 2 (TIMP2) Biomarker Activity (AID 2283071); settings: primary human keratinocytes with fibroblasts; actives raise or lower the signal
How it was run: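 Human primary keratinocyte/foreskin fibroblast co-culture dosed with chemical and sampled at 24 h. TIMP-2 levels quantified by ELISA; bidirectional fitting against DMSO negative control as baseline.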

[12] = read-out: C-C motif chemokine 2 (Homo sapiens) (UniProt P13500); assay: BSK_KF3CT_MCP1: BioMAP Diversity Plus: KF3CT Assay for Monocyte Chemoattractant Protein 1 (MCP1/CCL2) Biomarker Activity (AID 2283073); settings: primary human keratinocytes with fibroblasts; actives raise or lower the signal
How it was run: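 KF3CT skin co-culture (keratinocytes/foreskin fibroblasts), 24 h post-dose; MCP-1 by ELISA; gain/loss of signal fit bidirectionally vs DMSO baseline.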

[13] = read-out: urokinase plasminogen activator (uPA), PLAU (gene 5328); assay: BSK_KF3CT_uPA: BioMAP Diversity Plus: KF3CT Assay for urokinase plasminogen activator (uPA) Biomarker Activity (AID 2283075); settings: primary human keratinocytes with fibroblasts; actives raise or lower the signal
How it was run: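 ELISA readout of uPA, analyzed for signal gain or loss relative to DMSO, from a human primary keratinocyte–foreskin fibroblast co-culture measured 24 h after chemical treatment.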

CD40, CD40 (gene 958) = assay: BSK_LPS_CD40: BioMAP Diversity Plus: LPS Assay for CD40 Biomarker Activity (AID 2283076); settings: primary human HUVEC with PBMC; actives raise or lower the signal
How it was run: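 ELISA readout of CD40 in HUVEC/PBMC co-culture (BSK_LPS system), 24 h post-dosing; bidirectional curve fit, DMSO baseline; parallel SRB total-protein staining for cytotoxicity.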

[14] = read-out: E-selectin (Homo sapiens) (UniProt P16581); assay: BSK_LPS_Eselectin: BioMAP Diversity Plus: LPS Assay for Eselectin Biomarker Activity (AID 2283077); settings: primary human HUVEC with PBMC; actives raise or lower the signal
How it was run: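 ELISA readout of E-selectin, 24 h post-dose, HUVEC + PBMC co-culture (LPS system). Gain or loss of signal vs DMSO baseline, bidirectional fit.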

[15] = read-out: Interleukin-8 (IL8), CXCL8 (gene 3576); assay: BSK_LPS_IL8: BioMAP Diversity Plus: LPS Assay for Interleukin-8 (IL8) Biomarker Activity (AID 2283078); settings: primary human HUVEC with PBMC; actives raise or lower the signal
How it was run: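 HUVEC + PBMC co-culture, LPS-activated; test chemicals dosed, IL-8 read by ELISA at 24 h. Bidirectional curve fit vs DMSO baseline (gain or loss of signal).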

[16] = read-out: Transforming growth factor beta 1 (TGFb1), TGFB1 (gene 7040); assay: BSK_KF3CT_TGFb1: BioMAP Diversity Plus: KF3CT Assay for Transforming growth factor beta 1 (TGFb1) Biomarker Activity (AID 2283072); settings: primary human keratinocytes with fibroblasts; actives raise or lower the signal
How it was run: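 Human keratinocyte plus foreskin fibroblast primary co-culture, dosed with chemical for 24 h. TGF-b1 quantified by ELISA. Activity fitted bidirectionally against DMSO negative control as baseline.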

[17] = read-out: Matrix Metallopeptidase 9 (MMP9), MMP9 (gene 4318); assay: BSK_KF3CT_MMP9: BioMAP Diversity Plus: KF3CT Assay for Matrix Metallopeptidase 9 (MMP9) Biomarker Activity (AID 2283074); settings: primary human keratinocytes with fibroblasts; actives raise or lower the signal
How it was run: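 Human keratinocyte/foreskin fibroblast co-culture; compound added; 24 h; MMP-9 by ELISA; bidirectional fit vs DMSO baseline.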

[18] = read-out: Plasminogen activator inhibitor-1 (PAI1), SERPINE1 (gene 5054); assay: BSK_hDFCGF_PAI1: BioMAP Diversity Plus: hDFCGF Assay for Plasminogen activator inhibitor-1 (PAI1) Biomarker Activity (AID 2283066); settings: primary human foreskin fibroblasts; actives raise or lower the signal
How it was run: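 Human foreskin fibroblasts in the hDFCGF system were dosed with compound for 24 h; PAI-1 was quantified by ELISA. Bidirectional curve fitting used DMSO as negative control and baseline.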

[19] = read-out: Intercellular Adhesion Molecule 1 (ICAM1), ICAM1 (gene 3383); assay: BSK_KF3CT_ICAM1: BioMAP Diversity Plus: KF3CT Assay for Intercellular Adhesion Molecule 1 (ICAM1) Biomarker Activity (AID 2283067); settings: primary human keratinocytes with fibroblasts; actives raise or lower the signal
How it was run: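 ELISA readout of ICAM-1; KF3CT human skin co-culture (keratinocytes + foreskin fibroblasts), 24 h post-dose; gain/loss fit vs DMSO baseline.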

Measured: AC50

Sequence of E-selectin (Homo sapiens) (P16581 whole entry, looked up): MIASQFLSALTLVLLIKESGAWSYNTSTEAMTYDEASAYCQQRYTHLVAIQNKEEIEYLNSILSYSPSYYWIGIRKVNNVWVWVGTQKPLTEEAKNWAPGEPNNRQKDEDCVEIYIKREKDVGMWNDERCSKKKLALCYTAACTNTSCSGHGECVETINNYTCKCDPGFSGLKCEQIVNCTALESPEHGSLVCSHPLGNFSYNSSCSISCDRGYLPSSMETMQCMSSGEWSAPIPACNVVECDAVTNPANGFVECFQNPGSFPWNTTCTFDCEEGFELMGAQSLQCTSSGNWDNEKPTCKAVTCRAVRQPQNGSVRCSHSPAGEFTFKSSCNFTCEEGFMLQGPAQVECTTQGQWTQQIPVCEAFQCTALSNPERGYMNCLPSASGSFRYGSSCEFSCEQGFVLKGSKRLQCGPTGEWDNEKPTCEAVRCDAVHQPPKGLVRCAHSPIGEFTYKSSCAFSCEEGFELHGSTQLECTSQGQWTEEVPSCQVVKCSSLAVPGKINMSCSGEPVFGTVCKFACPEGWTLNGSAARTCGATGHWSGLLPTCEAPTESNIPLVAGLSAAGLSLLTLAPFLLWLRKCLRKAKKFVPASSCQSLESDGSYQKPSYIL

O=C(O)C(F)(OC(F)(F)C(F)(F)C(F)(F)F)C(F)(F)F (configuration not stated)
inactive: [1] | [2] | [3] | [4] | [5] | [6] | [7] | [8] | [9] | [10] | [11] | [12] | [13] | CD40, CD40 (gene 958) | [14] | [15]
active: [15] 18 µM and 12.1 µM

CCC1(c2ccccc2)C(=O)N=C(O)NC1=O (configuration not stated)
not listed: [18] | [19]
inactive: all other assays above

c1ccc(OP(Oc2ccccc2)Oc2ccccc2)cc1
not listed: [1] | [14]
inactive: all other assays above

CC(O)C(F)(F)C(F)(F)F (configuration not stated)
not listed: [1] | [16] | [17]
inactive: all other assays above

O=[N+]([O-])c1ccc(Cl)c(Cl)c1
not listed: [18] | [19]
inactive: all other assays above

COCCOCCO
active: [11] 148 nM | [12] 254 nM
not listed: [18] | [19]
inactive: all other assays above

N#Cc1c(-c2ccc(Cl)cc2)[nH]c(C(F)(F)F)c1Br
inactive: [6] | [9] | [10] | [11] | [13] | [14]
active: [1] 731 nM | [2] 56.6 nM | [3] 3.97 µM | [4] 6.18 µM | [5] 20 µM | [7] 2.9 µM | [16] 186 nM | [12] 62.1 nM | CD40, CD40 (gene 958) 4.05 µM | [15] 4.18 µM
